# TRHR ag: agonists of human TRH receptor | P34981 | TRHR cells, calcium flux fluo-8, FDSS agonist mode | activation, % at 2 µM | actives 0.18% (n = 360,000); also: 0% is about no effect
#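 TRHR-expressing cells, plated overnight in medium with 10% serum, were loaded with fluo-8 calcium dye at room temperature. After a 10 s baseline, library compound was pin-added and calcium release was recorded kinetically (ex 480/em 530) as agonist response.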
# D1 antag: blocks dopamine activation of the human D1 receptor; P21728; HEK293 TREx D1 cells, calcium flux, dopamine EC80; stronger effect = lower value; activity change, negative = inhibition, % at 10 µM; actives 3.2% (n = 360,000); AID 504652; in the data active = activity change below about -30%; also: % is scaled to controls: 0 for no effect and ±100 for the full control effect
# Target sequence (P21728 whole entry, looked up): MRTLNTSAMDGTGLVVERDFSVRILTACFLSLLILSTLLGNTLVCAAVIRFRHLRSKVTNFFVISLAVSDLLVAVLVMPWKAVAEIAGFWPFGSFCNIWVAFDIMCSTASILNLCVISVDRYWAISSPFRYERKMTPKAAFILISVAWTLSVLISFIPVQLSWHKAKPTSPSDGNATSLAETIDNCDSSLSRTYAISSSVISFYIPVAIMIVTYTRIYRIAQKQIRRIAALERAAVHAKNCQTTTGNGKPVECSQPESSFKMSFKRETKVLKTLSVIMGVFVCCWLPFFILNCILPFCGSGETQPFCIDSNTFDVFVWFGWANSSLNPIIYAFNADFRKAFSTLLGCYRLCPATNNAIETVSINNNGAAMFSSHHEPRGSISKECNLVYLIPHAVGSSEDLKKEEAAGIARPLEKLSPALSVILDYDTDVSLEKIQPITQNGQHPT
#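 Using tetracycline-induced force-coupled D1 Hek293 cells and a calcium dye, signals were followed for 180 s after compound, then for 180 s after EC80 dopamine, to detect inhibitors.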
# D1 agonist: human D1 receptor agonism. actives 1% (n = 360,000). P21728. activation, % at 2 µM. HEK293 T-REx D1 cells, calcium flux, agonist mode; also: 0% is about no effect
#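 Tetracycline-induced HEK293 TREx D1 cells, force-coupled to calcium signalling, were dye-loaded with a no-wash calcium kit. Compound was pin-added after a 10 s baseline. Fluorescence was read kinetically at 1 cycle/s for 180 s, with calcium rises flagged as agonism.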
# Epigenetic derep: epigenetic control regulation, reporter derepression | murine LDR cells, GFP reporter derepression, 30 h | Potency, µM (doses to about 53.9 µM), inactives show at the top dose GFP activation, hits mostly activators | actives 0.2% (n = 280,000) | AID 1865; active = well fitted activation curve with a large enough effect; also: potency is read from the fitted curve at half-maximal effect; % of control where 0% means no effect; nearly all actives have a fitted effect of over 60% in size
#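 GFP-positive cell count by laser-scanning cytometry (objects 20–120 um) after 30 h, 37 C compound exposure of murine LDR cells; reporter is CMV-GFP integrated at a silenced locus, inducible by HDAC or DNMT inhibitors.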
# D1 potentiator: enhances dopamine response at the human D1 receptor | P21728 | HEK293 TREx D1 cells, calcium flux, dopamine EC20 potentiation | potentiation, % at 10 µM | actives 0.036% (n = 360,000) | AID 504651; in the data active = potentiation above about 30%; also: 0% is about no effect
# TRHR enhancer: TRH receptor (human) allosteric enhancement; P34981; TRHR cells, fluo-8 calcium fluorescence, EC20 TRH enhancement; enhancement, % at 2 µM; actives 0.66% (n = 360,000); in the data active = enhancement above about 30%; also: 0% is about no effect
#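 TRHR-expressing cells loaded with fluo-8 calcium dye were read kinetically (ex 480/em 530) during compound addition, then stimulated with an EC20 of TRH (10 nM final). Enhancement of the Gq-mediated intracellular calcium response was scored.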
# Numbers without * were called inactive; ? = inconclusive; · = no result shown; ! = not confirmed by another sample; [ ] = dose if it differs, or a comment. Rows were chosen to be rich in hits. Some 4.6% of all compounds tested hit in one or more screens of this group. Rule as the data show it, unless noted: active = activation above about 30%; inactive = the rest.
SMILES,TRHR ag,D1 antag,D1 agonist,Epigenetic derep,D1 potentiator,TRHR enhancer
CCN(CC)S(=O)(=O)c1nnc(NC(=O)COc2ccccc2F)s1,0.2,-4.2,0.8,0.0%,-0.7,8.3
CCOc1ccc(CCNC(=O)CCc2cn(Cc3ccc(C)cc3)c3ccccc23)cc1,0.6,1.4,11.8,-0.1%,-6.7,-2.2
O=C(O)CC1(CC(=O)Nc2ccc3ccccc3n2)CCCCC1,-0.3,2.4,0.8,0.0%,-2.6,32.4*
COc1ccc(-c2cc(C(=O)OCc3ccccn3)c3ccccc3n2)cc1,0.7,-34.3*,12.8,·,-6.5,-9.2
CC(C)CCN(Cc1ccco1)S(=O)(=O)c1csc(C(N)=O)c1,0.3,1.6,3.2,·,-2.5,-7.5
O=C(NCc1ccc(F)cc1)c1cccc2c1C(=O)c1ccc(N3CCOCC3)cc1S2(=O)=O,9.2,·,42.5*,·,-2.1,5.0
CCc1ccccc1NC(=O)CSc1ncc2c(n1)-c1ccccc1N(Cc1ccc(C)cc1)S2(=O)=O,0.0,-37.0*,2.4,?,-7.7,-2.3
CC(=O)N1CCCc2cc(S(=O)(=O)N3CCCC(C(=O)NCc4ccccc4Cl)C3)ccc21 (centres undefined),0.6,-42.2*!,0.8,0.0%,-9.4,-5.3
Cc1cc(NC(=O)c2c(Cl)c(C)nn2C)no1,-0.1,-1.0,2.1,0.0%,-12.7,-1.3
COc1cccc(-c2cccc(NC(=O)C3CCN(Cc4nccs4)CC3)c2)c1,-0.2,-1.3,0.2,·,-0.6,-4.6
CCN(CC)S(=O)(=O)c1ccc(N2CCN(S(=O)(=O)c3ccccc3C#N)CC2)nc1,1.0,-83.2*,2.6,3.6%,-5.0,-5.1
CC(=O)N1c2ccccc2C(=O)C1N1CCN(c2ccccc2)CC1 (centres undefined),-0.5,21.5,3.6,-2.0%,-3.9,-2.6
COC(=O)c1c(SC)nc2ccccc2c1OCc1cc(C)ccc1C,-0.9,16.7,30.8*,0.8%,-2.3,13.1
O=C(NN1C(=O)c2ccccc2NC1c1ccc([N+](=O)[O-])o1)c1ccccc1 (centres undefined),-1.5,-20.1,0.4,-1.2%,-5.3,-0.4
CC(CN(C)C)CN1c2ccccc2CCc2ccccc21 (centres undefined),2.8,-80.7*,12.2,-0.2%,-12.4,-5.7
Cc1sc2ncnc(N3CCC(C(=O)NNC(=O)COc4ccccc4F)CC3)c2c1C,-0.6,-40.3*,5.2,·,2.9,-1.3
CN(CC(=O)Nc1ccc(F)cc1)C(=O)Cn1c(=O)oc2ccccc21,0.9,1.5,3.1,·,0.1,7.3
O=C(CCSc1ccccc1Cl)Nc1cccc([N+](=O)[O-])c1,-0.6,-34.6*,8.8,2.3%,-12.2,-0.4
COc1ccccc1N1CCN(C(=O)c2cc(-c3ccc(C)c(F)c3)on2)CC1,0.4,-80.7*,2.0,1.5%,-0.9,-2.8
COC(=O)c1ccc(C(=S)NCC2(N(C)C)CCCCC2)cc1,7.9,-30.1*,77.0*,·,-4.3,-7.8
COc1cccc(OCCn2cc(C(C)=O)c3ccccc32)c1,-0.1,-31.8*,23.0,·,-1.3,-9.0
Cc1nc(-n2[nH]c3c(c2=O)CCCC3)[nH]c(=O)c1Cc1ccccc1,-0.2,-3.3,61.4*,0.4%,0.6,3.8
COc1ccccc1CNC(=O)Cc1c(C)c2c(cc(C)c3c(C)coc32)oc1=O,0.4,-1.2,2.3,1.5%,4.2,0.3
O=C(Nc1ccc2c(c1)OCCO2)N1CCN(c2ccc(F)cc2)CC1,-0.9,-0.3,6.5,-3.2%,-7.2,0.0
O=C(COc1ccc([N+](=O)[O-])cc1)Nc1ccc(NC(=O)c2ccccc2)cc1,0.7,-0.8,4.9,·,-3.5,-2.5
SMILES,TRHR ag,D1 antag,D1 agonist,Epigenetic derep,D1 potentiator,TRHR enhancer
COC(=O)[C@@]1(Cc2ccc(OC)cc2)[C@H]2c3cc(C(=O)N(C)C)n(CCN4CNCC4=O)c3C[C@H]2CN1C(=O)c1ccccc1,·,·,·,2.1%,·,·
Cc1cc2n(n1)CCC(=O)N2Cc1ccc(C(=O)Nc2cc(Cl)ccc2C)cc1,-0.5,-1.3,-2.2,-1.5%,2.3,-0.4
Cc1ccccc1CN1CCCN(CC(=O)Nc2ccc3c(c2)OCCO3)S1(=O)=O,-0.8,12.0,3.7,-4.3%,-0.1,10.8
Oc1ccccc1Cn1c(-c2ccccc2O)nc2ccccc21,1.9,-11.7,0.7,0.7%,-5.3,2.7
COc1ccc(Nc2c3ccccc3nc3ccccc23)cc1,0.1,-95.5*,19.2,·,-7.8,0.2
Cc1ccc(CNS(=O)(=O)c2cc(Br)cc3c2N(C(=O)C2CC2)CC3)cc1,-0.1,-5.0,2.2,-0.6%,-1.1,0.7
COc1cccc(-c2nn(-c3ccccc3)cc2C(=O)O)c1,0.0,6.2,4.3,0.0%,-3.1,-1.9
CCC1(c2ccc(Cl)cc2)NC(=O)N(Cc2ccc(C(=O)OC)cc2)C1=O (centres undefined),12.2,-31.0*,29.7,-0.1%,-5.0,8.1
CCCNC(=O)OCCC12CC3CC(CC(C3)C1)C2,5.9,-6.4,33.4*,-1.0%,-2.8,-1.8
COc1ccc(CNc2nc(-c3ccco3)nn2C(=O)c2ccccc2C)cc1,0.8,-36.0*,4.3,1.9%,-2.2,2.8
CN(c1ccccc1)c1ccc(/C=C/[N+](=O)[O-])cc1,-1.6,-52.3*,139.7*,-1.6%,-13.6,3.1
CCOC(=O)C1=C(N)Oc2ccc(Br)cc2C1C(C#N)C(=O)OCC (centres undefined),·,·,·,1.1%,·,·
CCOc1ccccc1NC(=O)c1c(NCc2ccc(OC)c(OC)c2OC)sc2c1CCC(C)C2 (centres undefined),-0.2,-12.8,1.0,-1.1%,-1.9,-6.2
CC(=O)c1c(C)[nH]c(C(=O)NCc2cccs2)c1C,-1.7,2.8,5.1,0.0%,-7.7,-4.3
O=C(NNc1c([N+](=O)[O-])cc(C(F)(F)F)cc1[N+](=O)[O-])c1ccco1,2.3,-35.9*,21.0,·,4.6,-4.0
COc1cc(C)ccc1OCC(=O)NC1CCCCCC1,-0.4,-30.4*,2.3,·,-1.9,-0.5
CC(C)(C)CC(=O)Nc1nnc(SCC(=O)Nc2ccccc2F)s1,-1.4,-39.8*,0.9,2.8%,-6.7,-3.5
CCc1ccc(-c2nc3cc(NC(=O)c4ccc(F)cc4)ccc3o2)cc1,0.9,2.7,2.8,2.4%,-1.9,-1.2
Cn1c(=O)c2c(nc(CN3CCN(c4ccccc4F)CC3)n2Cc2ccc(F)cc2)n(C)c1=O,1.0,9.4,-1.9,-0.8%,2.1,10.0
O=C(c1ccccc1)C1CCN(C(=O)c2ccc(Cl)cc2)CC1,1.1,-4.7,4.3,·,-6.7,0.9
CCN(C(=O)Cn1c(SCc2ccccc2F)nc2cccnc21)c1ccccc1,3.0,1.9,2.5,-1.2%,0.8,-49.9
N#Cc1ccc(C(=O)NCc2ccc3c(c2)CCN3C(=O)c2ccc(F)cc2)cc1,-0.1,-33.3*,14.1,-1.3%,-3.8,-5.9
O=C(Cn1cc(S(=O)(=O)Cc2ccc(F)cc2)c2ccccc21)NCCc1ccccc1,0.7,-12.6,2.0,-0.2%,-3.1,-8.2
COc1ccc(OCc2ccc(C(=O)NN)cc2)cc1,0.8,-42.4*,0.7,0.0%,0.9,2.2
Cn1cc(Br)c(C(=O)NNC(=O)c2ccc(Br)cc2)n1,0.0,-5.7,0.9,-0.9%,0.8,1.3
